Holding throughout (experiment): DAPPL (digital affinity profiling via proximity ligation, sequencing); 10 mM Tris-HCl pH 7.5, 50 mM NaCl, 1 mM DTT, 4% glycerol, room temperature, 30 min; GST-TFs on glutathione beads, 16-mer random dsDNA library, 0.1% formaldehyde crosslink after washing; high values mean tight binding
What all share (settings): protein: recombinant; tags: N-terminal GST; dsDNA, one strand shown

The target in one assay is T1, ERF (Homo sapiens, UniProt P50548 1-548).
T1 sequence: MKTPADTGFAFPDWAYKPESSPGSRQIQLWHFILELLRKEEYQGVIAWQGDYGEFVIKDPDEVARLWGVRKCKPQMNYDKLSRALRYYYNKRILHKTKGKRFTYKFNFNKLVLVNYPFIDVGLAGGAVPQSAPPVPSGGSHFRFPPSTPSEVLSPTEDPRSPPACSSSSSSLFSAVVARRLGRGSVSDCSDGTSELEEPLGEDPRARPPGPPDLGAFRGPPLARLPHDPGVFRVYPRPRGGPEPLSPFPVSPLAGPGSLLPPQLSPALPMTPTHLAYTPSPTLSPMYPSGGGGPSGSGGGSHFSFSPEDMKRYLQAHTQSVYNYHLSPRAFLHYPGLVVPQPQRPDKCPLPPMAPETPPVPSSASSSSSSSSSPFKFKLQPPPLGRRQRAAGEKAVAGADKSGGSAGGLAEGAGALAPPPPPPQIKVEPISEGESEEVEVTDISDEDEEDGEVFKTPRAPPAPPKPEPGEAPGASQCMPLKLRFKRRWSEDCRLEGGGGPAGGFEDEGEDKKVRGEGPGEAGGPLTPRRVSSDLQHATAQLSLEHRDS
An outline of the steps:
(§1)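 Pools were built from human transcription factors expressed in yeast as GST fusions, captured on glutathione beads and DNA-barcoded, along with a tag-only sample. Incubation with 200 nmole of a 16-mer random double-stranded DNA library lasted 30 min at room temperature in Tris/NaCl/DTT/glycerol buffer, and was followed by washing, 0.1% formaldehyde crosslinking, proximity ligation, PCR amplification and Illumina NextSeq500 sequencing. Binding signal is the quotient of each hexamer's read frequency for a factor and its frequency for the tag-only sample.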

The next assay deals with T2, ETV3L (Homo sapiens, UniProt Q6ZN32 1-361).
T2 sequence: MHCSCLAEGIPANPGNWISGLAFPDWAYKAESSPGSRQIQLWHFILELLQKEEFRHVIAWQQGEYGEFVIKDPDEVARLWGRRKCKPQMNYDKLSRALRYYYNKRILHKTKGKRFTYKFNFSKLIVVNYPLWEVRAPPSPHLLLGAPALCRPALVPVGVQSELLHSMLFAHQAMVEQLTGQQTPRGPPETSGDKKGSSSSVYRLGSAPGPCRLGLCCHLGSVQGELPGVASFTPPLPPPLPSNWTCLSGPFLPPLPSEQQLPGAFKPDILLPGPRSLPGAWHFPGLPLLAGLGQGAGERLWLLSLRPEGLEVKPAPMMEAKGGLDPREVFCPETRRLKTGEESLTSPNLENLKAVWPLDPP
In a few lines:
as §1

Another assay addresses T3, ETS2 (Homo sapiens, UniProt P15036 1-469).
T3 sequence: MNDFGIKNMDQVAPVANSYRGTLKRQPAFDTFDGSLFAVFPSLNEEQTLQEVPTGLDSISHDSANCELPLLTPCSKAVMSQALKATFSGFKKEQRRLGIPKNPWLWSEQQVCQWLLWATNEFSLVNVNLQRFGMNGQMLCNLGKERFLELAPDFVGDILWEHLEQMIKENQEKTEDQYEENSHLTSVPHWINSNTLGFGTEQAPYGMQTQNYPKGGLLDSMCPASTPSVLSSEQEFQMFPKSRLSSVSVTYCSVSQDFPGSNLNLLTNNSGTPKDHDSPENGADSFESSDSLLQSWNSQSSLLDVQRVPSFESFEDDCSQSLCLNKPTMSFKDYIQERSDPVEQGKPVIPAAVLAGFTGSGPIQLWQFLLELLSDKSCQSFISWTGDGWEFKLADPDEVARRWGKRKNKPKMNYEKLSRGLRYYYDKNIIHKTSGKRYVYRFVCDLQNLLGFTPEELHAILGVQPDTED
In a few lines: as §1

A further assay has as its target T4, SPDEF (Homo sapiens, UniProt O95238 1-335).
T4 sequence: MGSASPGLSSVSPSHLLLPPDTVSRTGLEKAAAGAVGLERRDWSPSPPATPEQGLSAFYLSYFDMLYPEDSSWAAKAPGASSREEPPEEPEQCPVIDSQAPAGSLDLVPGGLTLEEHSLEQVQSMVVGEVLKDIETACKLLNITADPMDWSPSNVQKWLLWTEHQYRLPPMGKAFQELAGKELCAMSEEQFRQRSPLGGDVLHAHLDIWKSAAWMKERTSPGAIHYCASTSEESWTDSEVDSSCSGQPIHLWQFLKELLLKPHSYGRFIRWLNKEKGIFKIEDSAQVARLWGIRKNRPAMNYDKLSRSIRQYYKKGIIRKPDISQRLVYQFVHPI
In a few lines: as §1

The target in the next assay is T5, ETV7 (Homo sapiens, UniProt Q9Y603 1-341).
T5 sequence: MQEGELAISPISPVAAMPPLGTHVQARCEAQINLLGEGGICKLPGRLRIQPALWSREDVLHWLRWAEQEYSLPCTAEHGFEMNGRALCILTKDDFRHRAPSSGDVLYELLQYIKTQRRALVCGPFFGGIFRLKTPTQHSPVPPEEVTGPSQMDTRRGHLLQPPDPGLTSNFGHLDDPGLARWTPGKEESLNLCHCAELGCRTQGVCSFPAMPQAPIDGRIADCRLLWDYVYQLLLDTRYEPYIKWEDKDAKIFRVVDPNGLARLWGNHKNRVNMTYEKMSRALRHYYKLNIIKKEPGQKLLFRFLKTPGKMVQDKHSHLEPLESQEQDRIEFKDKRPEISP
An outline of the steps:
as §1

The target in another assay is T6, ELF5 (Homo sapiens, UniProt Q9UKW6-2 1-255).
T6 sequence: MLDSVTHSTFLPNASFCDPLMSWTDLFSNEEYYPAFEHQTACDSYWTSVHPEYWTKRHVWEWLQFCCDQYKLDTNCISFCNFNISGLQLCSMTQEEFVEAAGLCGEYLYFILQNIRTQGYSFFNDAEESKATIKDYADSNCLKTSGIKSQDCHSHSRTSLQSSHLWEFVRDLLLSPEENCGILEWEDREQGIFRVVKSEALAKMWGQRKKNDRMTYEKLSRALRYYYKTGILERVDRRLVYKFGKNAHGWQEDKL
In a few lines: as §1

The target of a further assay is T7, ETV3 (Homo sapiens, UniProt P41162-2 1-143).
T7 sequence: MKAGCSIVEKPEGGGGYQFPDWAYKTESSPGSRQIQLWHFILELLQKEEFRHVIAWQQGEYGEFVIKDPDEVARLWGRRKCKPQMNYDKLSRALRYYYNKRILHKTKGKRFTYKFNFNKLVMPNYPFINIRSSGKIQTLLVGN
An outline of the steps:
as §1

The next assay has as its target ETV6 (Homo sapiens, UniProt P41212 1-452). An outline of the steps:
as §1

Chain of ETV6 (P41212 whole entry): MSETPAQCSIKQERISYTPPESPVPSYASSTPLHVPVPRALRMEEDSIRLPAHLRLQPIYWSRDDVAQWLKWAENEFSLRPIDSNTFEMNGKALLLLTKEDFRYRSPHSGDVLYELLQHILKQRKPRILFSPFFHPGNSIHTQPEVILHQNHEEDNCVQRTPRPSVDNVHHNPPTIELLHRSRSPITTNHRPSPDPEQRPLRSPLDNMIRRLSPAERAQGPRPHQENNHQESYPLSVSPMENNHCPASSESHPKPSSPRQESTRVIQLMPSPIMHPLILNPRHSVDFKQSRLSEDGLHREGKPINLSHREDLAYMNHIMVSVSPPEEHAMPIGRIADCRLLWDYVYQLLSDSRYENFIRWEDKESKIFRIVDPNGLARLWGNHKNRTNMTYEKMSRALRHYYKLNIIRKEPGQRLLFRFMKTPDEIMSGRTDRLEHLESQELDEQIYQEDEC

Take CGCTCC: the binding signal was 1.31 fold enrichment (6-mer frequency, TF over GST control) with ERF; 1.4 fold enrichment (6-mer frequency, TF over GST control) with ETV3L; 1.39 fold enrichment (6-mer frequency, TF over GST control) with ETS2; 1.22 fold enrichment (6-mer frequency, TF over GST control) with SPDEF; 1.18 fold enrichment (6-mer frequency, TF over GST control) with ETV7; 1.23 fold enrichment (6-mer frequency, TF over GST control) with ELF5. Besides, the binding signal with ETV3 was 1.19 fold enrichment (6-mer frequency, TF over GST control); with ETV6, 1.11 fold enrichment (6-mer frequency, TF over GST control).
As to CTCAAA, the binding signal with ERF was 1.11 fold enrichment (6-mer frequency, TF over GST control); with ETV3L, 1.16 fold enrichment (6-mer frequency, TF over GST control); with ETS2, 1.2 fold enrichment (6-mer frequency, TF over GST control); with SPDEF, 1.14 fold enrichment (6-mer frequency, TF over GST control); with ETV7 it was 1.14 fold enrichment (6-mer frequency, TF over GST control); in the assay with ELF5 it was 1.16 fold enrichment (6-mer frequency, TF over GST control). Also, the binding signal with ETV3 is 1.2 fold enrichment (6-mer frequency, TF over GST control); with ETV6, 1.21 fold enrichment (6-mer frequency, TF over GST control).
Take TCGCAA: the binding signal with ERF is 1.27 fold enrichment (6-mer frequency, TF over GST control); with ETV3L it was 1.1 fold enrichment (6-mer frequency, TF over GST control); in the assay with ETS2, 1.05 fold enrichment (6-mer frequency, TF over GST control); with SPDEF, 1.09 fold enrichment (6-mer frequency, TF over GST control); with ETV7, 1.01 fold enrichment (6-mer frequency, TF over GST control); in the assay with ELF5, 1.06 fold enrichment (6-mer frequency, TF over GST control). In addition, the binding signal was 1.13 fold enrichment (6-mer frequency, TF over GST control) in the assay with ETV3 and 1.09 fold enrichment (6-mer frequency, TF over GST control) in the assay with ETV6.
As for TTACCG, the binding signal with ERF is 1.05 fold enrichment (6-mer frequency, TF over GST control); in the assay with ETV3L, 1.03 fold enrichment (6-mer frequency, TF over GST control); with ETS2, 1.19 fold enrichment (6-mer frequency, TF over GST control); with SPDEF, 1.21 fold enrichment (6-mer frequency, TF over GST control); with ETV7, 1.17 fold enrichment (6-mer frequency, TF over GST control); with ELF5 it was 1.3 fold enrichment (6-mer frequency, TF over GST control). The binding signal with ETV3 was 1.23 fold enrichment (6-mer frequency, TF over GST control); in the assay with ETV6 it was 1.25 fold enrichment (6-mer frequency, TF over GST control).
In the case of TTACTG, the binding signal in the assay with ERF was 1.2 fold enrichment (6-mer frequency, TF over GST control); with ETV3L, 1.04 fold enrichment (6-mer frequency, TF over GST control); with ETS2, 1.09 fold enrichment (6-mer frequency, TF over GST control); in the assay with SPDEF, 1.07 fold enrichment (6-mer frequency, TF over GST control); in the assay with ETV7, 1.14 fold enrichment (6-mer frequency, TF over GST control); with ELF5, 1.02 fold enrichment (6-mer frequency, TF over GST control). In addition, the binding signal with ETV3 is 1.21 fold enrichment (6-mer frequency, TF over GST control); with ETV6, 1.17 fold enrichment (6-mer frequency, TF over GST control).
For the sequence TGGCAA, the binding signal was 1.21 fold enrichment (6-mer frequency, TF over GST control) with ERF; 1.23 fold enrichment (6-mer frequency, TF over GST control) with ETV3L; 1.14 fold enrichment (6-mer frequency, TF over GST control) in the assay with ETS2; 1 fold enrichment (6-mer frequency, TF over GST control) in the assay with SPDEF; 1.16 fold enrichment (6-mer frequency, TF over GST control) with ETV7; 1.16 fold enrichment (6-mer frequency, TF over GST control) in the assay with ELF5. For the same sequence, the binding signal was 1.12 fold enrichment (6-mer frequency, TF over GST control) with ETV3 and 1.28 fold enrichment (6-mer frequency, TF over GST control) with ETV6.
Regarding TCCCCG, the binding signal in the assay with ERF was 1.21 fold enrichment (6-mer frequency, TF over GST control); in the assay with ETV3L it was 1.17 fold enrichment (6-mer frequency, TF over GST control); in the assay with ETS2 it was 1.11 fold enrichment (6-mer frequency, TF over GST control); with SPDEF, 1.14 fold enrichment (6-mer frequency, TF over GST control); with ETV7, 1.15 fold enrichment (6-mer frequency, TF over GST control); with ELF5 it was 1.24 fold enrichment (6-mer frequency, TF over GST control). Moreover, the binding signal in the assay with ETV3 was 1.27 fold enrichment (6-mer frequency, TF over GST control); with ETV6, 1.13 fold enrichment (6-mer frequency, TF over GST control).
Turning to AATGAA, the binding signal with ERF was 1.29 fold enrichment (6-mer frequency, TF over GST control); with ETV3L, 1.19 fold enrichment (6-mer frequency, TF over GST control); with ETS2, 1.15 fold enrichment (6-mer frequency, TF over GST control); in the assay with SPDEF it was 1.04 fold enrichment (6-mer frequency, TF over GST control); in the assay with ETV7 it was 1.18 fold enrichment (6-mer frequency, TF over GST control); with ELF5 it was 1.22 fold enrichment (6-mer frequency, TF over GST control). For the same sequence, the binding signal with ETV3 was 1.17 fold enrichment (6-mer frequency, TF over GST control); with ETV6, 1.23 fold enrichment (6-mer frequency, TF over GST control).

The values are drawn from publication PMC7862700, “An all-to-all approach to the identification of sequence-specific readers for epigenetic DNA modifications on cytosine”.
